Measurements reported in PubChem BioAssay (NCATS).
Results filed as inconclusive are left out. Calls of active or inactive are those of the source. Unless noted, calls come from the whole dose curve; as a rule, active = well fitted curve in the direction sought with a large enough effect; inconclusive = small, poorly fitted or top-dose-only effect, or another doubt; inactive = no such curve, though single readings can be large; an effect the other way counts as inactive or inconclusive.

How the values were obtained:
[1] = Cell Viability - LYMP1-002 - Assay at 40 hr (AID 994);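 note: 0% = DMSO only and full inhibition = 92 µM tetraoctylammonium bromide; nearly all actives have a fitted effect of over 60% in size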
Method in brief: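 qHTS cytotoxicity; 2500 cells/well, 5 hr 37 C settle, compound 40 hr 37 C. CellTiter-Glo, 30 min RT, luminescence (ATP). Concentration-response, Hill fit → AC50. Pos. ctrl tetraoctylammonium bromide.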

[2] = qHTS profiling for inhibitors of Plasmodium falciparum (3D7) proliferation (AID 743322);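 note: infected erythrocytes exposed to compound for 72 h before lysis; 100% = DMSO vehicle wells and 0% = 0.29 µM artemisinin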; conditions: P. falciparum 3D7 proliferation; at 28.7 µM (top of the series)
Method in brief: (§1)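 Parasite DNA was quantified by SYBR Green I fluorescence (ex 485, em 535 nm) after overnight lysis in saponin/Triton buffer at room temperature. Cultures at 0.3% parasitemia and 2.5% hematocrit were first exposed to compound for 72 h at 37 C; signals were normalised to artemisinin (0.29 uM) and vehicle wells.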

[3] = qHTS profiling for inhibitors of Plasmodium falciparum (DD2) proliferation (AID 743323; call rule not given here); conditions: lower = more inhibition; at 28.7 µM (top of the series)
Method in brief: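 SYBR Green fluorescence (ex 485, em 535 nm) of lysed cultures gives parasite DNA content; wells normalized to artemisinin (0.29 uM) and DMSO controls. Infected red cells: 0.3% parasitemia, 2.5% hematocrit, 72 h, 37 C.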

[4] = qHTS profiling for inhibitors of Plasmodium falciparum (HB3) proliferation (AID 743324); conditions: Plasmodium falciparum HB3 blood-stage proliferation; at 28.7 µM (top of the series);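 note: 100% = DMSO vehicle wells and 0% = artemisinin-treated control wells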
Method in brief: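 SYBR Green fluorescence (485 ex/535 em) of lysed cultures, incubated overnight at room temperature in the dark, quantifies parasite DNA. Infected erythrocytes at 0.3% parasitemia and 2.5% hematocrit were exposed 72 h; values normalized to DMSO and 0.29 uM artemisinin controls.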

7G8 = assay: qHTS profiling for inhibitors of Plasmodium falciparum proliferation (AID 504749); note: nearly all actives have a fitted effect of over 60% in size; note: potency is the fitted concentration of half-maximal effect; conditions: P. falciparum in erythrocytes, SYBR Green DNA, 72 h; series mostly up to 28.7 µM
Method in brief: (§2)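 SYBR Green fluorescence (ex 485 nm, em 535 nm) reports parasite DNA after 72 h compound exposure of infected red cells at 0.3% parasitemia, 2.5% hematocrit; signal normalized to 0.29 uM artemisinin and vehicle wells.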

CP194 = assay: as above; conditions: P. falciparum in erythrocytes, SYBR Green DNA, 72 h; series mostly up to 28.7 µM
Method in brief: as §2

DIV14 = assay: as above; conditions: P. falciparum in erythrocytes, SYBR Green DNA, 72 h; series mostly up to 28.7 µM
Method in brief: as §2

DIV17 = assay: as above; conditions: P. falciparum in erythrocytes, SYBR Green DNA, 72 h; series mostly up to 28.7 µM
Method in brief: as §2

GB4 = assay: as above; conditions: P. falciparum in erythrocytes, SYBR Green DNA, 72 h; series mostly up to 28.7 µM
Method in brief: as §2

ICS = assay: as above; conditions: P. falciparum in erythrocytes, SYBR Green DNA, 72 h; series mostly up to 28.7 µM
Method in brief: as §2

PC26 = assay: as above; conditions: P. falciparum in erythrocytes, SYBR Green DNA, 72 h; series mostly up to 28.7 µM
Method in brief: as §2

W2 = assay: as above; conditions: P. falciparum in erythrocytes, SYBR Green DNA, 72 h; series mostly up to 28.7 µM
Method in brief: as §2

[5] = S16 Schwann cell viability assay (CellTiter-Glo assay) (AID 624031);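 note: native untransfected S16 rat Schwann cells; cellular ATP luminescence as a viability measure; plate controls were DMSO-treated cells for no effect and cell-free wells for full effect; nearly all actives have a fitted effect of over 70% in size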
Method in brief: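 Concentration-effect curves come from CellTiter-Glo luminescence of S16 rat Schwann cells after 24 h compound exposure. Each reading was normalized to DMSO wells (0%) and wells without cells, and curves were ranked by r2 and response magnitude.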

CP297 = assay: qHTS profiling for inhibitors of Plasmodium falciparum proliferation (AID 504749); note: nearly all actives have a fitted effect of over 60% in size; note: potency is the fitted concentration of half-maximal effect; conditions: P. falciparum in erythrocytes, SYBR Green DNA, 72 h; series mostly up to 28.7 µM
Method in brief: as §2

FAB9 = assay: as above; conditions: P. falciparum in erythrocytes, SYBR Green DNA, 72 h; series mostly up to 28.7 µM
Method in brief: as §2

[6] = qHTS profiling of the MIPE4 collection as inhibitors of Plasmodium falciparum (DD2) proliferation (Rep 2) (AID 743346; call rule not given here); conditions: P. falciparum Dd2 in erythrocytes, SYBR Green DNA, 72 h; at 28.5 µM (top of the series) unless noted
Method in brief: as §1

[7] = target: Tumor susceptibility gene 101 protein (Homo sapiens) (UniProt Q99816); assay: qHTS Assay for Iinhibitors of HIV-1 Budding by Blocking the Interaction of PTAP/TSG101: Hit Validation (AID 651600); note: % is set by controls: 0 for no effect and ±100 for the full control effect; nearly all actives have a fitted effect of over 70% in size
Chain of Tumor susceptibility gene 101 protein (Homo sapiens) (Q99816 whole entry, looked up, the tested form may be a part): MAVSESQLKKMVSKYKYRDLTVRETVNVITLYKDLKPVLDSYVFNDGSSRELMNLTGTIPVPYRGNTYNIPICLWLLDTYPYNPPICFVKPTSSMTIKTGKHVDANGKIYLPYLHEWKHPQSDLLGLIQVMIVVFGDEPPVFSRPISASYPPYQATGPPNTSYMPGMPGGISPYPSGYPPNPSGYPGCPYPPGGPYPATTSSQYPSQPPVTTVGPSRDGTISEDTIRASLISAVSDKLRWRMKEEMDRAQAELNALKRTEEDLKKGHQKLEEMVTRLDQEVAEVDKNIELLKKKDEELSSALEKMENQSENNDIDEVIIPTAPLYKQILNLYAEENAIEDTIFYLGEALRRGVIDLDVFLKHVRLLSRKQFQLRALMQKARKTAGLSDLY
Method in brief: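 Tsg101 binding domain 10 uM + FITC-PTAP peptide 50 nM (final), 10 mM HEPES pH 7.5/0.15 M NaCl/0.01% Tween 20/3 mM EDTA/0.1 mM TCEP; 20 min RT; FP read, FITC filters.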

[8] = target: Bile acid receptor (Homo sapiens) (UniProt Q96RI1); assay: qHTS assay for small molecule agonists of farnesoid X receptor signaling (AID 588527; calls by dose curve;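 note: 0% = vehicle basal and 100% = reference agonist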); conditions: HEK293T FXR-UAS-bla, beta-lactamase ratio, 16 h; activation: stronger effect = higher value
Chain of Bile acid receptor (Homo sapiens) (Q96RI1 whole entry, looked up): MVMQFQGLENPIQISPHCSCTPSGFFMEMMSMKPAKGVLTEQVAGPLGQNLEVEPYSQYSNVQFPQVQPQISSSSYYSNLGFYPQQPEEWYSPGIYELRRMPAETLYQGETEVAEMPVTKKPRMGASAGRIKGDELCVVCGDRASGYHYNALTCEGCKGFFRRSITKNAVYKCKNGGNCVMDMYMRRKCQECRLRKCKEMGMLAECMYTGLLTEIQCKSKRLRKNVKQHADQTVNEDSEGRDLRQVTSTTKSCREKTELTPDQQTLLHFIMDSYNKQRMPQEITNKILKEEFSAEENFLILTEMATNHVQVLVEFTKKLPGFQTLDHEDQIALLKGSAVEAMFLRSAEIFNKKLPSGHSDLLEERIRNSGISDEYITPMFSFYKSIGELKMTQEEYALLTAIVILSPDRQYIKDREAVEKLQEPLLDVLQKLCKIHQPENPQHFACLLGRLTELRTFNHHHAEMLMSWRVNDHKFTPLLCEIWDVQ
Method in brief: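 FXR-UAS-bla HEK293T, 10% dialyzed FBS; cpds up to 92 uM titration, 16 h 37 C; CCF4 dye 2 h RT; fluorescence. Normalized to chenodeoxycholic acid 100 uM (100%) and DMSO (0%); Hill fit gives EC50, efficacy.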

[9] = target: Glucocorticoid receptor (Homo sapiens) (UniProt P04150); assay: qHTS assay for small molecule antagonists of glucocorticoid receptor signaling (AID 588533; active = well fitted inhibition curve with a large enough effect in the signal ratio, with a control signal flat, not every such curve was filed as active; the % refers to the signal ratio;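 note: cells stimulated with 2 nM dexamethasone as agonist; % is set by controls: 0 for no effect and ±100 for the full control effect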)
Chain of Glucocorticoid receptor (Homo sapiens) (P04150 whole entry, looked up): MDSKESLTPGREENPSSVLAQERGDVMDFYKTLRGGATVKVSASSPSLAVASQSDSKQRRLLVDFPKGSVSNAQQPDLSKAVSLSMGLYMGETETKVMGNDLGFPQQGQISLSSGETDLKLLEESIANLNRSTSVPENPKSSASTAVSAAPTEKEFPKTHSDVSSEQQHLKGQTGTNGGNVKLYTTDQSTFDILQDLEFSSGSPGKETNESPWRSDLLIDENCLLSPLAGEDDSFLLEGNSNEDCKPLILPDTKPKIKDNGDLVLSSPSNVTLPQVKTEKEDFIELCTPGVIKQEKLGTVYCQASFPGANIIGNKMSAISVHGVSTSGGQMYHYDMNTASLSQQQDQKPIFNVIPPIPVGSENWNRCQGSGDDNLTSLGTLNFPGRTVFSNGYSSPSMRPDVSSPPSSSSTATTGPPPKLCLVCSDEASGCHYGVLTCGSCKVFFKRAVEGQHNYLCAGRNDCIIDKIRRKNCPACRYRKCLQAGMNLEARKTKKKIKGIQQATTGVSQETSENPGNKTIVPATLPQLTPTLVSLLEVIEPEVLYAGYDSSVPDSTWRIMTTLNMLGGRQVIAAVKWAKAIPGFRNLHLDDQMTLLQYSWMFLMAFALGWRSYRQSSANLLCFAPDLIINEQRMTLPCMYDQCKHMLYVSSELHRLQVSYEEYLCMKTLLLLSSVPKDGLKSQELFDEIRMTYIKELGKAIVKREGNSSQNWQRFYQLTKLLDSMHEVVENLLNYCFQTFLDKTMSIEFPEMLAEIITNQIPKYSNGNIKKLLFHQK
Method in brief: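 Antagonist-mode qHTS: compound titrations added to GRE-bla HeLa cells, then dexamethasone 2 nM final; 18 h, 37 C. CCF4 FRET fluorescence normalized to dexamethasone and DMSO; IC50 from Hill fit.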

[10] = target: Peroxisome proliferator-activated receptor gamma (Homo sapiens) (UniProt P37231); assay: qHTS assay for small molecule agonists of peroxisome proliferator-activated receptor gamma signaling (AID 588536; active = well fitted curve in the direction sought with a large enough effect in the signal ratio, with a control signal flat, not every such curve was filed as active; the % refers to the signal ratio;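 note: 0% = DMSO basal wells and 100% = rosiglitazone at 2 µM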)
Chain of Peroxisome proliferator-activated receptor gamma (Homo sapiens) (P37231 whole entry, looked up): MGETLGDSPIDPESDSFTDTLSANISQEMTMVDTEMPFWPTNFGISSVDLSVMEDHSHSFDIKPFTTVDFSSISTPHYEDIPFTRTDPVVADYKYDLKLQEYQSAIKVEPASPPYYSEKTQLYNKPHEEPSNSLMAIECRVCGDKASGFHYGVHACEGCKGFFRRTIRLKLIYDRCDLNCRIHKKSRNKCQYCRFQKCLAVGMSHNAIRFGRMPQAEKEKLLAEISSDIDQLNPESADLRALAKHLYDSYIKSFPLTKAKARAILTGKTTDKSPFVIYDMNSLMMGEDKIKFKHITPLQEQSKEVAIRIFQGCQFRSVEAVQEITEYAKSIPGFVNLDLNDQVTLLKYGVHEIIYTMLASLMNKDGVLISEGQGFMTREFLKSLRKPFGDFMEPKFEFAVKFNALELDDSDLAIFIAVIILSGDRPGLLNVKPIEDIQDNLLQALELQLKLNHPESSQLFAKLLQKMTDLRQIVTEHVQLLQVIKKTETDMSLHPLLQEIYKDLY
Method in brief: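 Compound treatment: 16 h, 37 C, HEK293 GeneBLAzer cells. Detection: CCF4, 2 h RT. Values: Hill-fit EC50, efficacy as % of 2 uM rosiglitazone.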

## CC(C)(c1ccc(OCC2CO2)cc1)c1ccc(OCC2CO2)cc1 (stereo not given)
[1]
  Potency: inactive

## CCCCC[C@H]1C(=O)O[C@H](C)[C@H](NC(=O)c2cccc(NC=O)c2O)C(=O)O[C@@H](C)[C@@H]1OC(=O)CC(C)C
[2]
  remaining parasite growth % (stronger effect = lower value): 20.4%
[3]
  activity, percent of control: 8.53%
[4]
  remaining proliferation (% of control), lower = more inhibition: 6.18%

## CC(C)[C@@]1(NC(=O)[C@H]2CC3c4cccc5[nH]cc(c45)C[C@H]3N(C)C2)O[C@@]2(O)C3CCCN3C(=O)[C@@H](Cc3ccccc3)N2C1=O (stereo not given in full)
7G8
  Potency: 199 nM (active)
CP194
  Potency: 6750 nM (active)
DIV14
  Potency: 953 nM (active)
DIV17
  Potency: 849 nM (active)
GB4
  Potency: 3010 nM (active)
ICS
  Potency: 447 nM (active)
PC26
  Potency: 1510 nM (active)
W2
  Potency: 953 nM (active)

## CCN1C[C@]2(COC)[C@H](O)C[C@H](OC)[C@]34C1C([C@H](OC)[C@H]23)[C@]1(OC(C)=O)C2[C@@H](OC(=O)c3ccccc3)C(O)(C[C@H]24)[C@@H](OC)[C@@H]1O
[5]
  Potency: inactive
CP297
  Potency: inactive
FAB9
  Potency: inactive

## O=C1CC[C@@]2(O)[C@H]3Cc4ccc(O)c5c4C2(CCN3CC2CC2)[C@H]1O5
[6]
  parasite growth, % of control (lower = inhibition): 59.1%

## CC(C)C[C@H]1C(=O)N2CCCC2[C@]2(O)O[C@](NC(=O)[C@@H]3C=C4c5cccc6[nH]cc(c56)CC4N(C)C3)(C(C)C)C(=O)N12 (stereo not given in full)
[7]
  outcome: inactive

## Cc1ccc2cc3c(ccc4ccccc43)c3c2c1CC3
[8]
  activation: 2.18% (inactive)
[9]
  Potency: inactive
[10]
  outcome: inactive
